Data reported in PubChem BioAssay.
Where “and” joins values, the source holds several entries; their conditions need not be identical. Equal values may be shown once. Calls of active or inactive are those of the source.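 Rule for the calls, unless noted: active = compounds whose cell count with miR-34 switched on is under 0.7 times the count with it off; inactive = the rest.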

What was measured:
[1] = sensitizers of A549 cells to miR-34 induction, primary screen, imaging, A549 dox-inducible miR-34, nuclei and caspase counts (AID 1347080); settings: A549 miR-34 inducible, Hoechst nuclei count, 48 h; note: test concentration not given here
[2] = survival rescue of mitochondrial mutant cells in low glucose, primary screen, MELAS cybrids, Rieske KO mouse fibroblasts, CellTiter-Glo (AID 1508586;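 active = mean z-score across replicates of 1.96 or higher in either the MELAS or the Rieske mutant cell line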;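 note: test concentration not given here; z relative to plate mean and SD of compound and empty wells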)
[3] = viability rescue of complex I mutant cybrids, primary screen, cell-based, galactose medium, ATP luminescence (AID 1645843;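 active = z-score of at least 1.8 in each of two replicates, scored against plate mean and spread of sample wells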;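 note: positive z means more ATP and so rescue of galactose-driven cybrid death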); settings: complex I mutant cybrid cells, 72 h, stronger effect = higher value
[4] = stronger effect = lower value, cell number ratio, induced over uninduced
[5] = measured here: relative caspase fold change +Dox/-Dox
[6] = measured here: total cells with miR-34 induction, stronger effect = lower value
[7] = measured here: total cells without miR-34 induction
[8] = MELAS cybrid survival, CellTiter-Glo 48 h, stronger effect = higher value
[9] = Rieske KO mouse fibroblast survival, CellTiter-Glo 72 h

Compound | fold change [1, 4] | fold change [1, 5] | cell count [1, 6] | cell count [1, 7] | z-score [2, 8] | z-score [2, 9] | z-score [3]
O=C(O)c1ccc(-c2ccccc2C(F)(F)F)o1 | 0.879 (inactive) | 0.45 | 8380 | 9530 | 0.000745 (inactive) | -0.553 | 0.155 (inactive)
OCCNc1ncnc2oc(-c3ccccc3)c(-c3ccccc3)c12 | 0.989 (inactive) | 0.446 | 5100 | 5160 | 0.83 | 7.8 | -1.23 (inactive)
CC(=O)[C@]1(O)Cc2c(O)c3c(c(O)c2C(OC2CC(N)C(O)C(C)O2)C1)C(=O)c1ccccc1C3=O (stereo not given in full) | 0.995 (inactive) and 0.89 (inactive) | 0.907 and 1.04 | 734 and 2090 | 738 and 2350 | 2.4 (active) | -0.525 | -1.88 (inactive)
Cc1nnc(NC(=O)NCC(c2ccccc2)c2ccccc2)s1 | 0.837 (inactive) | 0.947 | 7790 | 9310 | 0.623 (inactive) | 1.94 | 1.01 (inactive)
CN(C)C(=O)c1cc(-c2cnc(-c3ccccn3)nc2)nc2cc(F)ccc12 | 0.875 (inactive) | 1.98 | 8570 | 9790 | -0.444 (inactive) | -0.334 | -0.41 (inactive)
Cc1cccc(-n2cnc3cc(N)ccc32)c1 | 0.889 (inactive) | 1.07 | 8160 | 9170 | 1.59 (inactive) | 0.221 | 0.94 (inactive)
O=C(O)c1ccc2ccccc2n1 | 0.876 (inactive) | 0.492 | 7890 | 9000 | -1.05 (inactive) | -0.692 | 0.485 (inactive)
c1cc(-c2nc(Cc3ccsc3)no2)c2nccnc2c1 | 0.89 (inactive) | 0.787 | 8210 | 9220 | -0.0904 (inactive) | 1.15 | 0.105 (inactive)
COc1ccc(CCC(=O)O)cc1OC | 0.922 (inactive) | 0.518 | 8510 | 9240 | -0.767 (inactive) | -0.44 | -0.02 (inactive)
O=C1CCNC(=O)N1 | 0.882 (inactive) | 0.303 | 8710 | 9870 | 0.298 (inactive) | 0.144 | 0.585 (inactive)
CS(=O)(=O)c1ccc(C(=N)N)cc1 | 0.887 (inactive) | 0.391 | 8670 | 9770 | 0.807 (inactive) | -0.298 | 0.2 (inactive)
O=C1CC(c2ccc(O)cc2)Oc2cc(O)ccc21 (stereo not given) | 0.9 (inactive) | 0.718 | 8540 | 9500 | 0.67 (inactive) | -0.313 | 0.305 (inactive)
O=C(O)Cc1ccc(O)c([N+](=O)[O-])c1 | 0.901 (inactive) | 0.986 | 8450 | 9380 | 0.677 (inactive) | 0.189 | 1 (inactive)
Cc1ccc(NS(=O)(=O)c2ccccc2)c(C(=O)O)c1 | 0.888 (inactive) | 0.521 | 8960 | 10100 | 0.391 (inactive) | -0.208 | 0.425 (inactive)
c1ccc2c(CCc3ccncc3)c[nH]c2c1 | 0.863 (inactive) | 0.826 | 7350 | 8520 | 1.96 (inactive) | -0.242 | -0.71 (inactive)
COc1ccc2c(C(=O)N(C)C3CCN(C)C3)cc(-c3cnn(C)c3)nc2c1 (stereo not given) | 0.88 (inactive) | 1.02 | 8530 | 9700 | -0.325 (inactive) | -0.194 | -0.495 (inactive)
CC(C)(CCl)C(=O)Nc1ccc(C(F)(F)F)cc1 | 0.859 (inactive) | 1.51 | 8340 | 9720 | 0.804 (inactive) | 0.128 | 0.14 (inactive)
CCCn1cc(-c2ccnc(NC3CCN(Cc4cccnc4)CC3)n2)c(C)n1 | 0.82 (inactive) | 2 | 3430 | 4180 | -0.647 (inactive) | 0.672 | -0.55 (inactive)
COc1ccccc1-c1ccc(C(=O)O)o1 | 0.892 (inactive) | 0.465 | 8930 | 10000 | -1.1 (inactive) | 0.506 | 1.07 (inactive)
COc1ccc(C=CC(=O)O)cc1O | 0.917 (inactive) | 0.34 | 9250 | 10100 | 0.642 (inactive) | -0.171 | 0.285 (inactive)
